In the supplement of paper PMC10981050:
Several values for one entry are separate records, joined by “and”; a condition that tells them apart may be missing. Identical values can stand only once. Counter-ions that a name gives are not always drawn.

What was measured:
Test in all cases: cell viability relative to vehicle control; higher = less cytotoxic
Conditions in all cases: 10 µM
K562 = test system: K562
How it was run: (§1)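 Mutant clones made by CRISPR editing and their isogenic wild-type counterparts, from four leukaemia lines, were exposed to a single 10 µM dose of each library compound for 48 h. The supernatant was then removed and CellTiter-Glo luminescence was read. Viability was reported as percent of the on-plate vehicle control.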

MARIMO = test system: MARIMO
How it was run: as §1

MOLM14 = test system: MOLM14
How it was run: as §1

OCI-AML2 = test system: OCI-AML2
How it was run: as §1

| Structure (SMILES) | cell viability (K562; SRSF2 genotype: SRSF2 P95H/wt) | cell viability (K562; SRSF2 genotype: SRSF2 wt/wt) | cell viability (MARIMO; SRSF2 genotype: SRSF2 P95H/wt) | cell viability (MARIMO; SRSF2 genotype: SRSF2 wt/wt) | cell viability (MOLM14; SRSF2 genotype: SRSF2 P95H/wt) | cell viability (MOLM14; SRSF2 genotype: SRSF2 wt/wt) | cell viability (OCI-AML2; SRSF2 genotype: P95H/wt) | cell viability (OCI-AML2; SRSF2 genotype: wt/wt) |
| --- | --- | --- | --- | --- | --- | --- | --- | --- |
| CC[C@@H]1C(=O)N(C)c2cnc(Nc3ccc(C(=O)N[C@H]4CC[C@H](N5CCN(CC6CC6)CC5)CC4)cc3OC)nc2N1C(C)C [BI6727 (Volasertib)] | 3.41% and 6.94% | 9.46% | 12.2% | 16.7% | 3.23% | 0.61% | 4.52% | 11.5% |
| NC(=O)c1noc([C@H](CCCC2CCCCC2)CC(=O)NO)n1 | 92.1% and 88.7% | 83.8% | 61.7% | 68.3% | 76.3% | 80.6% | 15.1% | 40.7% |
| Nc1ccc(S(=O)(=O)Nc2ccccn2)cc1 [Sulfapyridine (Dagenan)] | 94.3% and 101% | 97.1% | 97.7% | 107% | 103% | 100% | 106% | 97.6% |
| Nc1nc(NCCNc2ncc(-n3ccnc3)c(-c3ccc(Cl)cc3Cl)n2)ccc1[N+](=O)[O-] | 110% and 106% | 99.1% | 125% | 132% | 109% | 115% | 131% | 148% |
| C[C@H]1O[C@@H](O[C@H]2CC[C@@]3(C)[C@@H](CC[C@]4(C)[C@@H]3C=C[C@]35OC[C@@]6(CCC(C)(C)C[C@H]63)[C@H](O)C[C@]54C)[C@]2(C)CO)[C@H](O)[C@@H](O[C@@H]2O[C@H](CO)[C@@H](O)[C@H](O)[C@H]2O)[C@H]1O [Saikosaponin D] | 6.69% and 0.65% | 0.4% | 14% | 3.54% | 0.86% | 0.86% | 10.2% | 12.9% |
| COc1cc(NS(=O)(=O)c2ccc(N)cc2)nc(OC)n1 [SulfadiMethoxine sodium] | 106% and 100% | 111% | 100% | 105% | 106% | 107% | 102% | 118% |
| CCOc1cc(C(=O)N2CCC(N3CCN(C)CC3)CC2)ccc1Nc1ncc2c(n1)N(C1CCCC1)c1ccccc1C(=O)N2C | 10.3% and 7.13% | 15.2% | 35.2% | 35.2% | 0.3% | 0.37% | 2.24% | 10.6% |
| CC(C)c1nc(CN(C)C(=O)N[C@@H](CCN2CCOCC2)C(=O)N[C@H](CC[C@H](Cc2ccccc2)NC(=O)OCc2cncs2)Cc2ccccc2)cs1 [Cobicistat (GS-9350)] | 88.4% and 101% | 95.7% | 94.7% | 104% | 94.3% | 98.3% | 95% | 83.8% |
| CC(C)(C)OC(=O)Nc1ccc(-c2cc(C(=O)NCCCCCCC(=O)NO)no2)cc1 | 1.43% and 12.4% | 5.74% | 9.27% | 11.5% | 0.79% | 0.64% | 1.39% | 2.31% |
| NCC(=O)Nc1ccc(-n2nc(C(F)(F)F)cc2-c2ccc3c(ccc4ccccc43)c2)cc1 | 0.38% and 0.39% | 0.29% | 0.31% | 0.5% | 0.18% | 0.22% | 0.19% | 0.23% |
| CN1CCN(c2ccc(Nc3ncc4cc(C#N)c(=O)n(C5CCCC5)c4n3)cc2)CC1 | 79.5% and 104% | 87.8% | 60.4% | 58.4% | 17.9% | 16.4% | 21.4% | 29.1% |
| O=C(NCCS(=O)(=O)c1ccc(C(F)(F)F)cn1)c1ccc(Cl)cc1 | 103% and 96.6% | 102% | 91.2% | 102% | 102% | 99.2% | 91.7% | 102% |
| C[C@@H]1O[C@@H]1P(=O)(O)O [fosfomycin tromethamine] | 108% and 107% | 100% | 109% | 114% | 103% | 104% | 106% | 98.6% |
| NC(=O)C1CCCc2c1[nH]c1ccc(Cl)cc21 (configuration not stated) | 97% and 96% | 105% | 89% | 102% | 96% | 99.6% | 91.2% | 92.2% |
| COc1ccc(OC)c(C2C(C#N)=C(N)Oc3n[nH]c(-c4ccc5ccccc5c4)c32)c1 (configuration not stated) | 104% and 111% | 105% | 98.9% | 99% | 98.7% | 102% | 105% | 106% |
| Cn1c(=O)c2[nH]cnc2n(C)c1=O [Aminophylline (Truphylline)] | 91.1% and 89.1% | 89.2% | 83.4% | 95.7% | 86.8% | 89.8% | 88.9% | 102% |
| COCCCOc1ccnc(C[S+]([O-])c2nc3ccccc3[nH]2)c1C (configuration not stated) [Rebeprazole sodium] | 95.2% and 93.6% | 101% | 104% | 106% | 95.6% | 102% | 97.4% | 113% |
| O=C(c1ccc(Nc2nccc(-c3cc4ccccc4s3)n2)cc1)N1CCC(N2CCCC2)CC1 | 1.53% and 1.22% | 1.15% | 0.47% | 0.54% | 0.29% | 0.3% | 0.25% | 0.35% |
| O=c1c(-c2ccc(O)cc2)coc2cc(O)cc(O)c12 [Genistein] | 97.4% and 105% | 105% | 92.6% | 87.8% | 79.4% | 88.7% | 81.8% | 87.4% |
| COc1cc(C(=O)O)ccc1O [Vanillic acid] | 103% and 97.7% | 111% | 98.9% | 105% | 102% | 108% | 104% | 113% |

| Structure (SMILES) | cell viability (K562; SRSF2 genotype: SRSF2 P95H/wt) | cell viability (K562; SRSF2 genotype: SRSF2 wt/wt) | cell viability (MARIMO; SRSF2 genotype: SRSF2 P95H/wt) | cell viability (MARIMO; SRSF2 genotype: SRSF2 wt/wt) | cell viability (MOLM14; SRSF2 genotype: SRSF2 P95H/wt) | cell viability (MOLM14; SRSF2 genotype: SRSF2 wt/wt) | cell viability (OCI-AML2; SRSF2 genotype: P95H/wt) | cell viability (OCI-AML2; SRSF2 genotype: wt/wt) |
| --- | --- | --- | --- | --- | --- | --- | --- | --- |
| O=C(Nc1nc2cccc(-c3ccc(CN4CCS(=O)(=O)CC4)cc3)n2n1)C1CC1 | 89.3% and 94.9% | 84.5% | 71.2% | 73% | 48.1% | 45.3% | 20.1% | 41.7% |
| CN1CCN(Cc2ccc(-c3cnc4[nH]cc(-c5ccc6[nH]ccc6c5)c4c3)cc2)CC1 | 2.18% and 1.72% | 2.36% | 0.62% | 0.44% | 0.32% | 0.4% | 0.33% | 0.41% |
| Cc1c(OCC(F)(F)F)ccnc1C[S+]([O-])c1nc2ccccc2[nH]1 (configuration not stated) [Lansoprazole] | 98% and 96.2% | 90% | 98.6% | 104% | 103% | 95.5% | 91.7% | 102% |
| CCN(CC)CC(O)CNc1ccc(NCC2CO2)c2c1C(=O)c1ccccc1C2=O (configuration not stated) | 1.64% and 0.64% | 3.62% | 1.76% | 2.11% | 2.26% | 0.31% | 0.66% | 0.95% |
| CC1(C)CC[C@]2(C(=O)O)CC[C@]3(C)C(=CC[C@@H]4[C@@]5(C)CC[C@H](O)[C@@](C)(CO)[C@@H]5CC[C@]43C)[C@@H]2C1 [Hederagenin] | 103% and 102% | 97.1% | 98.4% | 112% | 106% | 105% | 120% | 107% |
| CS(=O)(=O)c1ccc([C@@H](O)[C@@H](CO)NC(=O)C(Cl)Cl)cc1 [Thiamphenicol (Thiophenicol)] | 86.1% and 88.3% | 87.7% | 103% | 101% | 98.5% | 96.8% | 97.3% | 91.2% |
| CCOc1cc([C@@H](CS(C)(=O)=O)N2C(=O)c3cccc(NC(C)=O)c3C2=O)ccc1OC | 102% and 98.7% | 94.5% | 99.5% | 92.5% | 98% | 94.9% | 90.1% | 94.7% |
| CN[C@@H](C)C(=O)N[C@H](C(=O)N1CCC[C@H]1C(=O)N[C@H]1c2ccccc2C[C@H]1OCC#CC#CCO[C@@H]1Cc2ccccc2[C@@H]1NC(=O)[C@@H]1CCCN1C(=O)[C@@H](NC(=O)[C@H](C)NC)C1CCCCC1)C1CCCCC1 | 0.57% and 0.73% | 0.61% | 0.76% | 0.89% | 0.51% | 0.62% | 0.56% | 0.58% |
| O=C(O)CCCN1CCC(O[C@@H](c2ccc(Cl)cc2)c2ccccn2)CC1 [Bepotastine Besilate] | 89.5% and 84.3% | 84.8% | 86.5% | 97.8% | 90.9% | 93.3% | 82.6% | 86.2% |
| CC(=O)Oc1cccc2ccccc12 [1-Naphthyl acetate] | 90.4% and 85.3% | 95.8% | 92.4% | 97.5% | 93.7% | 93.8% | 93.3% | 90.8% |
| O=C(Nc1ccccc1-c1cn2c(CN3CCNCC3)csc2n1)c1cnc2ccccc2n1 | 0.23% and 0.19% | 0.26% | 0.19% | 0.26% | 0.15% | 0.18% | 0.14% | 0.2% |
| N=C(N)NC(=N)NCCc1ccccc1 [Phenformin hydrochloride] | 84.6% and 93.3% | 91.7% | 93.2% | 98.2% | 101% | 94.9% | 86% | 89.3% |
| O=c1ccoc2cc(O)ccc12 [7-Hydroxy-4-chromone] | 102% and 95.6% | 93.5% | 99.1% | 104% | 98.9% | 104% | 97.1% | 96.3% |
| N#CCNC(=O)c1ccc(-c2ccnc(Nc3ccc(N4CCOCC4)cc3)n2)cc1 [Momelotinib (CYT387)] | 81.2% and 85.3% | 86.1% | 26.7% | 42.8% | 15% | 5.08% | 11% | 15.7% |
| CN[C@@H](C)C(=O)N[C@H]1CN(C(=O)CC(C)C)CC[C@H]2CC[C@@H](C(=O)NC(c3ccccc3)c3ccccc3)N2C1=O | 69.6% and 74.7% | 72.8% | 64.5% | 46.6% | 0.57% | 0.76% | 60.2% | 39.2% |
| CCCCCC(O)C=CC1C(O)CC(=O)C1CCCCCCC(=O)O (configuration not stated) [Alprostadil(Caverject)] | 69.3% and 64.4% | 84.2% | 82.4% | 73.2% | 50.1% | 22.4% | 80.3% | 62.1% |
| CC(C)(O)[C@H]1CC[C@@](C)(C2[C@@H](O)C[C@@]3(C)[C@@H]4C[C@H](O)C5C(C)(C)[C@@H](O)CCC56CC46CC[C@]23C)O1 (some centres not stated) [Cycloastragenol] | 105% and 109% | 97.6% | 112% | 118% | 108% | 107% | 111% | 110% |
| O.O.O.O.O.O.O.[Cl][La]([Cl])[Cl] [Lanthanum(III) chloride heptahydrate] | 107% and 102% | 102% | 109% | 114% | 107% | 104% | 99.2% | 99.4% |
| Cn1cc(C(=O)Nc2ccc3c(c2)OCCO3)c2ccccc2c1=O | 88.4% and 81.6% | 81.2% | 80.4% | 83.5% | 84.3% | 82.8% | 80.3% | 95.8% |
